EPAC1 antag: antagonists of human EPAC1; EPAC1 GEF assay, Rap1b-BODIPY-GDP exchange fluorescence; Potency, µM (doses to about 115 µM), inactives show at the top dose activity change, negative = inhibition, actives largely listed as inhibitors; actives 0.14% (n = 360,000);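 further: plate controls were vehicle for no effect and positive control for full effect; nearly all actives have a fitted effect of over 50% in size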
EPAC1 ag: EPAC1 (human) agonism | Potency, µM (top dose mostly 154 µM), for the others: at the highest dose activation, hits mostly activators | O95398 | actives 0.073% (n = 360,000) | EPAC1 agonist qHTS, biochemical assay; response scale: 100% = response to 6.5 mM cAMP; further: nearly all actives have a fitted effect of over 60% in size
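Nucleotide exchange by EPAC1 (100 nM) on Rap1B–BODIPY-GDP (250 nM) in the presence of 50 uM GDP is tracked fluorescently at 480/540 nm over 30 min. Signals are normalized to a 6.5 mM cAMP control.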
EPAC2 ag: agonists of human EPAC2 (RAPGEF4); Q8WZA2; EPAC2 activation, biochemical qHTS; response scale: 100% = 6.5 mM cAMP response; Potency, µM (highest dose often 154 µM), inactives show top-dose activation, hits mostly activators; actives 0.079% (n = 360,000); AID 720711; further: nearly all actives have a fitted effect of over 50% in size
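Nucleotide exchange monitored as fluorescence drop when BODIPY-GDP leaves Rap1B. Reaction: 100 nM EPAC2, 250 nM RAP1B-BODIPY-GDP, 50 uM GDP, room temperature, kinetic read over 30 min. Activity expressed relative to 6.5 mM cAMP.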
USP1 inh: inhibitors of human USP1/UAF1 deubiquitinase; recombinant USP1/UAF1, Ub-Rhodamine cleavage fluorescence; Potency, µM (doses to about 57.1 µM), without a hit: at the highest dose activity change, negative = inhibition, hits mostly inhibitors; actives 0.23% (n = 390,000); AID 743255; further: on the % scale 0 is the no-effect control and ±100 the full control effect; nearly all actives have a fitted effect of over 60% in size
Target sequence (O94782 whole entry, looked up): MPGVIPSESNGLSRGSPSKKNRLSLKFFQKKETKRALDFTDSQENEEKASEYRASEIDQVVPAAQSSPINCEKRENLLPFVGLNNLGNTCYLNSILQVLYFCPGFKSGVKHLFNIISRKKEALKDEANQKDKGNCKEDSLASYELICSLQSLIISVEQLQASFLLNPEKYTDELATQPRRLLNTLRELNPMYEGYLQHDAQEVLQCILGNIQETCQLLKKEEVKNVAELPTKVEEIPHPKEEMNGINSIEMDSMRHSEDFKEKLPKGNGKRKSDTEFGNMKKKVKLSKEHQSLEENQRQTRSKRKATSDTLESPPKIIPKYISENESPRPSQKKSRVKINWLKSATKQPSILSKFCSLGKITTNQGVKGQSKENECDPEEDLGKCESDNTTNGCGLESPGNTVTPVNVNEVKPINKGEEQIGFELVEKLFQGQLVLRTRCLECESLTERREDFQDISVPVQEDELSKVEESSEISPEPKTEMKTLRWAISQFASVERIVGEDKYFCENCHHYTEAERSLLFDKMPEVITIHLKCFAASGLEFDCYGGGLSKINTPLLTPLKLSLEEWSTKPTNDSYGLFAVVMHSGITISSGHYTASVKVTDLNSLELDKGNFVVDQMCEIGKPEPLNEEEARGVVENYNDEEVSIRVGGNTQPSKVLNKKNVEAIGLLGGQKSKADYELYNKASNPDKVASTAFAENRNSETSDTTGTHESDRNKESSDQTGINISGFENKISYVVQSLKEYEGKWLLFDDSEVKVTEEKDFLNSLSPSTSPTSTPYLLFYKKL
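High-throughput fluorogenic screen: 1nM USP1/UAF1 complex, Ub-Rho substrate 150nM final, 50mM HEPES pH 7.8 with 0.5mM EDTA, 0.1 mg/ml BSA, 1mM TCEP and 0.01% Tween-20.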
ALOX12 inh: inhibitors of human 12S-lipoxygenase ALOX12 | P18054 | purified 12hLO, xylenol orange hydroperoxide absorbance | Potency, µM (doses to about 108 µM), without a hit: at the highest dose activity change, negative = inhibition, hits mostly inhibitors | actives 1.1% (n = 580,000) | AID 1671190; further: on the % scale 0 is the no-effect control and ±100 the full control effect
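Purified human 12hLO at 150 nM in 25 mM Hepes, 0.01% Triton X-100, pH 7.0, preincubated 15 min at room temperature with compound. Reaction started with 40 uM arachidonic acid, 30 min at room temperature. Hydroperoxide measured by Fe-xylenol orange, 573/405 nm absorbance ratio.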
EPAC2 antagonist: antagonists of human EPAC2. Q8WZA2. EPAC2 GEF exchange of Rap1B-BODIPY-GDP, fluorescence. Potency, µM (top dose mostly 114 µM), for the others: at the highest dose activity, negative = inhibition, actives largely listed as inhibitors. actives 0.18% (n = 360,000); further: on the % scale 0 is the no-effect control and ±100 the full control effect; nearly all actives have a fitted effect of over 45% in size
* hit, by the source's call; ? = inconclusive; . = no result given; [ ] = dose if it differs, or a comment. Hits are enriched below; roughly 1.3% of the tested compounds scored in any of these assays. The call rests on the fitted dose curve; in most records, active means well fitted curve in the direction sought with a large enough effect; inconclusive means small, poorly fitted or top-dose-only effect, or another doubt; inactive means no such curve, though single readings can be large; an effect the other way counts as inactive or inconclusive. Potency means the concentration at half of the fitted maximal effect.

SMILES	EPAC1 antag	EPAC1 ag	EPAC2 ag	USP1 inh	ALOX12 inh	EPAC2 antagonist
Cc1cc(/C=C2\C(=O)NC(=O)N(c3cccc(F)c3)C2=O)c(C)n1-c1ccc(C(=O)O)c(Cl)c1	5%	13%	12%	-24%	7.9µM*	?
CCc1ccc(CN2CCN(Cc3cc(Br)ccc3O)CC2)cc1	-17%	5%	15%	-30%	0.63µM*	-7%
Cc1ccccc1CN1CCN(Cc2cccc(F)c2)CC1	.	.	.	.	0.11µM*	.
CCOC(=O)C1(c2ccccc2)CCN(CCC(=O)Nc2ccc(OC)cc2)CC1	1%	11%	5%	0%	-8%	-2%
CN1C[C@H](C(=O)NC2(C)OC3(O)[C@@H]4CCCN4C(=O)[C@H](Cc4ccccc4)N3C2=O)CC2c3cccc4[nH]cc(c34)C[C@H]21 (some centres not stated)	-6%	-3%	8%	-15%	?	-9%
Clc1ccc(N2CCN(CC3[C@H]4CNC[C@@H]34)CC2)nc1 (some centres not stated)	.	.	.	.	32µM*	.
CC(C)C[C@H]1C(=O)N2CCC[C@H]2[C@]2(O)O[C@](NC(=O)[C@@H]3C=C4c5cccc6[nH]cc(c56)C[C@H]4N(C)C3)(C(C)C)C(=O)N12	16%	-21%	7%	18µM*	.	5%
O=C(c1cc(-c2cccc(Cl)c2)on1)N1CCOCC1	0%	7%	3%	?	6%	-11%
O=C(NCc1ccccc1)[C@H]1CN2CC[C@H]1C[C@@H]2Cn1cc(-c2ccccn2)nn1	.	.	.	.	73%[176 µM]	.
O=C(c1cc(-c2ccc(Cl)cc2)n(-c2ccc(Cl)cc2Cl)n1)N1CCOCC1	-4%	8%	10µM*	-9%	?	-17%
Cc1ccc(S(=O)(=O)Oc2ccccc2C=C2C(=O)N(C)C(=O)N(C)C2=O)cc1	-17%	1%	2%	-3%	45µM*	-6%
O=c1c2ccccc2nc(/C=C/c2ccccc2)n1-c1ccccc1F	.	.	.	-7%	-13%	.
CC[C@H]1CN2CC[C@H]1C[C@@H]2CNCc1ccc(-c2ccccc2)cc1	.	.	.	.	-17%[176 µM]	.
Cc1[nH]c2ccccc2c1CCNCc1cccnc1	14%	10%	8%	-26%	?	4%
CCOC(=O)[C@]12Cc3cc(C)ccc3[C@H]1N(C1CCCCC1)C(=O)c1ccccc12	-16%	5%	0%	.	50µM*	?
CCOC(=O)c1c(N)n(CCCOC(=O)c2ccco2)c2nc3ccccc3nc12	-15%	3%	-11%	-19%	0%	-5%
CCOC(=O)[C@]12Cc3ccc(C)cc3[C@H]1N(C1CCCCC1)C(=O)c1cc(OC)ccc12	15%	-8%	3%	.	56µM*	?
COCCN1C(=O)CO[C@H]2CN(C(C)C)C[C@H]21	.	.	.	.	5%[176 µM]	.
CC[C@H]1CN2CC[C@H]1C[C@@H]2CNC(=O)CC(C)(C)CC(=O)O	.	.	.	.	46%[176 µM]	.
CC(C)NC(=O)NC[C@H]1C[C@@H]2CCN1C[C@@H]2c1cc(-c2ccc3ccccc3c2)nn1C	.	.	.	.	46%[176 µM]	.
CN(C)c1ccc2c(c1)N=C(c1ccco1)OP2(=S)N1CCOCC1 (configuration not stated)	24%	6%	5%	-25%	20µM*	-1%
CN1C(=O)C(=Cc2ccccc2Oc2ccc(Cl)cc2)C(=O)N(C)C1=O	-2%	0%	6%	-10%	?	13%
CN1CC[C@@]2(C)c3cc(O)ccc3N(C)[C@@H]12	?	12%	13%	28µM*	-24%	-24%
C[N+](C)(C)CC1CCC1	.	.	.	.	28µM*	.
COc1cc2c(cc1OC1CCCC1)NC(=O)C21CCN(Cc2nccs2)CC1	.	.	.	.	21%[176 µM]	.
CC(=O)C1=C(O)C2(C)c3c(O)c(C)c(O)c(C(C)=O)c3OC2CC1=O (configuration not stated)	5%	13%	6%	-8%	32µM*	14µM*

Screens: PubChem BioAssay, National Center for Advancing Translational Sciences (NCATS)
